Some test systems named below: NCI-H23 lung; NCI-H226 lung; NCI-H322M lung; HOP-62 NSCLC; NCI-H460 lung; HOP-92 NSCLC; NCI-H522 lung; A549/ATCC NSCLC; 786-0 renal; COLO 205 colon; DU-145 prostate; K-562 leukemia; MALME-3M melanoma; MDA-MB-231 breast; RXF 393 renal; SF-268 CNS; SF-295 CNS; SF-539 CNS; UACC-257 melanoma; M14 melanoma.
Common to all, as to test: NCI-60 one-dose screen, 48 h (100 = growth as untreated, 0 = no growth, -100 = all killed)
Holding throughout (details): 10 µM unless noted

The panel holds about 83,000 compounds, 20% with a hit somewhere; the sample as a whole holds those more often.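 Interpretation: 100, growth as untreated; towards 0, rising growth inhibition; 0, no net growth; 0 to -100, cell death. Compounds scoring below 10 were considered active.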 Unmarked numbers belong to inactive results. Activity calls are given as the source filed them.

For the molecule `c1ccc(-c2cn(-c3ccccc3)c(-c3ccccc3)n2)cc1`, the growth in the test with NCI-H23 lung was 77.6%; in the test with NCI-H226 lung, 93.4%; in the test on NCI-H322M lung, 104%; with HOP-62 NSCLC it was 82%; with NCI-H460 lung, 89.5%; in the test with HOP-92 NSCLC it was 69.4%. Besides, the growth with NCI-H522 lung was 73.9%; in the test on A549/ATCC NSCLC, 48%; in the test with 786-0 renal it was 71.5%; in the test on COLO 205 colon it was 95.2%; in the test with DU-145 prostate it was 71.4%; with K-562 leukemia it was -51.5% (active). Also, the growth in the test on MALME-3M melanoma is 95%; in the test on MDA-MB-231 breast, 94.3%; in the test with RXF 393 renal, 79.9%; in the test with SF-268 CNS, 85.5%; in the test with SF-295 CNS it was 127%; in the test with SF-539 CNS, 73.5%. Also, the growth in the test with UACC-257 melanoma was -45.3% (active).
Consider `COc1ccc(C(=O)N2NC(=O)/C(=C/c3ccccc3F)N=C2c2ccccc2)cc1`, for which the growth with NCI-H23 lung was 93.5%; in the test on NCI-H226 lung, 104%; in the test on NCI-H322M lung, 110%; in the test with HOP-62 NSCLC, 108%; with NCI-H460 lung it was 106%; in the test with HOP-92 NSCLC, 96.8%. The growth with NCI-H522 lung is 102%; in the test on A549/ATCC NSCLC, 96.2%; in the test with 786-0 renal it was 102%; in the test on COLO 205 colon, 122%; with DU-145 prostate it was 115%; in the test on K-562 leukemia, 104%. Besides, the growth in the test on MALME-3M melanoma is 109%; in the test with MDA-MB-231 breast it was 106%; in the test with RXF 393 renal it was 106%; in the test on SF-268 CNS it was 105%; with SF-295 CNS, 101%; with SF-539 CNS, 131%. Moreover, the growth is 99.7% with UACC-257 melanoma and 111% in the test on M14 melanoma.
With `Cc1nn(-c2ccc(Cl)cc2)c2ncnc(N/N=C/c3cccc([N+](=O)[O-])c3)c12`, the growth in the test with NCI-H23 lung was 94.3%; in the test with NCI-H226 lung it was 104%; in the test on NCI-H322M lung it was 96.4%; with HOP-62 NSCLC, 107%; in the test with NCI-H460 lung it was 77.8%; in the test on HOP-92 NSCLC, 20.4%. Also, the growth in the test with NCI-H522 lung is 103%; in the test on A549/ATCC NSCLC it was 104%; with 786-0 renal, 96.4%; in the test on COLO 205 colon, 95.3%; in the test with DU-145 prostate, 68.7%; in the test with K-562 leukemia, 17.4%. The growth was 97.2% in the test on MALME-3M melanoma; 102% in the test on MDA-MB-231 breast; 110% in the test with RXF 393 renal; 58% in the test with SF-268 CNS; 101% in the test with SF-295 CNS; 106% in the test on SF-539 CNS. Further, in the test with UACC-257 melanoma, the growth was 103%.
Regarding `CN1C(=O)N(C)C2C1NN=c1s/c(=C\c3cccnc3)c(=O)n12` (stereo unspecified), the growth in the test with NCI-H23 lung was 86%; in the test with NCI-H226 lung, 89.3%; with NCI-H322M lung it was 89.1%; with HOP-62 NSCLC it was 82.1%; with NCI-H460 lung it was 83.8%; with HOP-92 NSCLC, 78.9%. Besides, the growth with NCI-H522 lung is 72.2%; with A549/ATCC NSCLC, 84%; in the test with 786-0 renal it was 96.5%; with COLO 205 colon, 87%; in the test with DU-145 prostate, 95.5%; with K-562 leukemia it was 27.7%. The growth in the test with MALME-3M melanoma was 71.4%; in the test with MDA-MB-231 breast, 69.1%; with RXF 393 renal, 92.4%; in the test with SF-268 CNS, 84.8%; in the test on SF-295 CNS, 81.7%; in the test on SF-539 CNS, 91%. Besides, the growth in the test on UACC-257 melanoma was 85.2%; with M14 melanoma it was 61.1%.
For `O=c1ccn(-c2ncnc3nc[nH]c23)cc1`, the growth in the test on NCI-H23 lung is 92.1%; with NCI-H226 lung it was 88.8%; in the test on NCI-H322M lung it was 97.5%; in the test on HOP-62 NSCLC it was 89.8%; in the test with NCI-H460 lung, 113%; in the test on HOP-92 NSCLC, 72.9%. The growth was 80.4% in the test on NCI-H522 lung; 35.8% in the test with A549/ATCC NSCLC; 97.1% in the test with 786-0 renal; 101% in the test on COLO 205 colon; 101% in the test on DU-145 prostate; 89.9% in the test on K-562 leukemia. Further, the growth was 68.8% in the test with MALME-3M melanoma; 101% in the test on MDA-MB-231 breast; 79.6% with RXF 393 renal; 95.2% in the test on SF-268 CNS; 115% in the test on SF-295 CNS; 96.4% with SF-539 CNS. The growth in the test with UACC-257 melanoma was 3.23% (active).
Take `C=C[C@@H]1C[C@@H]2Cc3cc(Cl)ccc3N1O2`: the growth was 101% with NCI-H23 lung; 88.9% in the test on NCI-H226 lung; 130% with NCI-H322M lung; 94.8% in the test with HOP-62 NSCLC; 97.5% in the test with NCI-H460 lung; 67% with HOP-92 NSCLC. Further, the growth in the test with NCI-H522 lung is 92.7%; in the test with A549/ATCC NSCLC, 100%; in the test on 786-0 renal it was 102%; in the test on COLO 205 colon, 94.3%; in the test with DU-145 prostate, 111%; in the test with K-562 leukemia, 95.4%. In addition, the growth in the test on MALME-3M melanoma is 88%; in the test on MDA-MB-231 breast it was 99.3%; with RXF 393 renal, 104%; in the test on SF-268 CNS, 106%; in the test with SF-295 CNS, 100%; with SF-539 CNS, 105%. Besides, the values for the growth in the test on UACC-257 melanoma and in the test with M14 melanoma were 99.2% and 97.9%, respectively.
Regarding `Cc1nn(-c2ccc([N+](=O)[O-])cc2)c2ncnc(NCCc3ccccc3)c12`, the growth in the test with NCI-H23 lung is 95.9%; in the test with NCI-H226 lung it was 97.8%; with NCI-H322M lung it was 116%; with HOP-62 NSCLC it was 102%; in the test with NCI-H460 lung, 91.6%; in the test with HOP-92 NSCLC, 91.3%. In addition, the growth in the test with NCI-H522 lung was 107%; with A549/ATCC NSCLC it was 99.8%; with 786-0 renal, 105%; with COLO 205 colon, 104%; in the test on DU-145 prostate, 110%; in the test with K-562 leukemia, 76.8%. Moreover, the growth in the test on MALME-3M melanoma is 121%; in the test on MDA-MB-231 breast it was 102%; with RXF 393 renal, 102%; with SF-268 CNS, 94.7%; in the test with SF-295 CNS it was 111%; in the test on SF-539 CNS, 99.5%. Further, the growth in the test on UACC-257 melanoma is 106%.
Take `CCOc1cc2c(Cl)ncnc2c(OCC)c1OCC`: the growth was 79.6% in the test on NCI-H23 lung; 91.6% in the test on NCI-H226 lung; 65.4% in the test on NCI-H322M lung; 90.9% in the test on HOP-62 NSCLC; 99% in the test with NCI-H460 lung; 86.9% with HOP-92 NSCLC. Besides, the growth is 58.8% with NCI-H522 lung; 95.6% in the test on A549/ATCC NSCLC; 105% in the test with 786-0 renal; 95.8% in the test on COLO 205 colon; -56.1% (active) in the test on DU-145 prostate; 19.5% in the test on K-562 leukemia. Besides, the growth in the test on MALME-3M melanoma was 83.8%; in the test on MDA-MB-231 breast it was 77.7%; with RXF 393 renal it was -5.68% (active); in the test with SF-268 CNS, 33.9%; with SF-295 CNS, 96.1%; with SF-539 CNS, 92.5%. The growth is -17% (active) with UACC-257 melanoma and 73.7% in the test on M14 melanoma.

For the origin of these results see PubChem BioAssay (NCI).
